Hits are enriched below; roughly 19% of the tested compounds scored in any of these assays.
TDP1 cell CPT: growth inhibition of DT40 Tdp1-/-;hTDP1 cells with camptothecin (screen for TDP1 inhibitors) | chicken DT40 Tdp1-/-;hTDP1 cells + 20 nM CPT, ATP luminescence, 48 h | Potency, µM (highest dose often 46.2 µM), for inactives: top-dose activity change, negative = growth inhibition, actives largely listed as inhibitors | actives 12% (n = 420,000) | AID 686979; note: potency is the fitted concentration of half-maximal effect; nearly all actives have a fitted effect of over 55% in size
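Chicken DT40 Tdp1-/- cells complemented with human TDP1, 400 cells/well, exposed to compounds plus 20 nM camptothecin for at least 48 h at 37 C; viability read as ATP content by CellTiter-Glo luminescence.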
HT1080NT lethal: kills 2HG-producing HT-1080-NT fibrosarcoma cells. HT-1080-NT fibrosarcoma viability, CellTiter-Glo ATP luminescence, 48 h. Potency, µM (titrated, usually from 46.1 µM), for inactives: at the top dose activity, negative = less viability, usual class: cytotoxic. actives 1.6% (n = 360,000). AID 686970;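 note: NT is the 2HG producing partner of a matched IDH1 knockdown line; potency is the fitted concentration of half-maximal effect; 0% = DMSO-treated cells and -100% = media-only wells without cells; nearly all actives have a fitted effect of over 55% in size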
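HT-1080-NT fibrosarcoma cells (2HG-overproducing), 750 cells/well in RPMI with 5% FBS, dosed after 2 h and incubated 48 h at 37C. CellTiter-Glo luminescence normalized to DMSO and no-cell wells; concentration-response curves fitted and classed.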
ELG1 DNA repair: inhibitors of ELG1-dependent DNA repair in HEK293T cells; Potency, µM (titrated, usually from 46.1 µM), without a hit: at the top dose activity change, negative = inhibition, usual class: inhibitors; actives 2.3% (n = 330,000); HEK293T ELG1-luciferase reporter, luminescence, 16 h; DNA damage induced by 5-fluorouridine; note: potency is the fitted concentration of half-maximal effect; nearly all actives have a fitted effect of over 55% in size
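HEK293T cells expressing luciferase-tagged ELG1 (2,000/well) received 5-Fluorouridine plus compound or DMSO for 16 hr at 37 °C. Luciferase was read by ONE-Glo luminescence after 30 min at room temperature.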
IL-1B inflam inh: inflammasome signaling inhibition, IL-1 beta readout; THP-1 LPS/ATP IL-1B secretion, AlphaLISA, 16 h; hits give low values; activity change, % at 57.5 µM; actives 4.7% (n = 360,000); AID 743279; in the data active = activity change below about -50%; inconclusive = mostly about -30% to -49%
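Secreted IL-1B measured by AlphaLISA bead assay after 16 h compound exposure of THP-1 cells; compounds (final up to 57.5 uM) added 1 h before LPS (250 ng/mL) and ATP (1.25 mM) stimulation; lower signal means less secretion.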
TDP1 cell noCPT: qHTS for Inhibitors of human tyrosyl-DNA phosphodiesterase 1 (TDP1): qHTS in cells in absence of CPT; DT40 Tdp1-/- hTDP1 cells, no CPT, ATP luminescence, 48 h; Potency, µM (top dose mostly 46.2 µM), for inactives: at the highest dose activity change, negative = growth inhibition, hits mostly inhibitors; actives 15% (n = 420,000); AID 686978, 2013; note: potency is the fitted concentration of half-maximal effect; nearly all actives have a fitted effect of over 55% in size
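A cellular qHTS used chicken DT40 cells lacking endogenous Tdp1 but carrying stably transfected human TDP1. Compounds were applied without camptothecin, and cell growth kinetics were judged by ATP-dependent luminescence after ≥48 hr.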
HT1080 IDH1KD tx: kills HT-1080 cells with IDH1 knockdown. HT-1080 IDH1 knockdown viability, ATP luminescence, 48 h. Potency, µM (doses to about 46.1 µM), inactives show at the top dose activity, negative = toxicity, hits mostly cytotoxic. actives 2% (n = 360,000). AID 686971;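 note: potency is the fitted concentration of half-maximal effect; 0% = DMSO wells and -100% = cell-free medium wells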
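In this qHTS, HT-1080 cells depleted of IDH1 are exposed for 48 h at 37 °C to compound titrations. Toxicity is scored from CellTiter-Glo luminescence, with DMSO as full viability and medium alone as none.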
Starred values were filed as active, the others as inactive; ? = inconclusive; / = no result shown; [ ] = another dose, or the depositor's remark. Unless noted, calls come from the whole dose curve; as a rule, active = well fitted curve in the direction sought with a large enough effect; inconclusive = small, poorly fitted or top-dose-only effect, or another doubt; inactive = no such curve, though single readings can be large; an effect the other way counts as inactive or inconclusive. Unless noted, % is set by controls: 0 for no effect and ±100 for the full control effect.

SMILES	TDP1 cell CPT	HT1080NT lethal	ELG1 DNA repair	IL-1B inflam inh	TDP1 cell noCPT	HT1080 IDH1KD tx
CCOC(=O)CSc1nnc2n(C3CCCCC3)c(=O)c3c4c(sc3n12)CCCC4	?	5%	-25%	-20	?	-1%
CC1CCN(S(=O)C23CC4CC(CC(C4)C2)C3)CC1 (centres undefined)	26%	-2%	-8%	15	?	-5%
O=C(Nc1cccc([N+](=O)[O-])c1)C1C2CC/C=C\CCC21 (centres undefined)	-28%	-1%	2%	-5	18µM*	-11%
Cc1ccc(NC(=O)/C=C/C(=O)O)c(NC(=O)c2ccccc2)c1	3%	2%	-1%	14	1%	2%
COC(=O)c1c(C(=O)OC)c(-c2ccc(OC)cc2)n2c1CS(=O)(=O)C2	0%	8%	3%	20	11%	1%
COc1cccc2sc(N(Cc3cccnc3)C(=O)c3ccc4c(c3)OCCO4)nc12	?	/	/	/	16µM*	/
C=CCN(c1ccccc1)S(=O)(=O)c1cccc(C(=O)Nc2ccc(N3CCOCC3)cc2)c1	9.2µM*	-15%	15µM*	0	2.6µM*	?
Cc1cc(C)c(Cn2c3ccccc3c3cnn(CC(=O)NCCN4CCOCC4)c(=O)c32)c(C)c1	?	3%	-1%	-10	?	-14%
Cc1c(OCC(=O)NC2CC(C)(C)NC(C)(C)C2)ccc2c3c(c(=O)oc12)CCC3	?	-8%	27%	-54*	-26%	-6%
O=C1CCN(C(=O)c2cccs2)c2ccccc21	4%	-1%	?	28	-17%	0%
COc1ccc(Cl)cc1S(=O)(=O)Nc1ccc2[nH]c(=O)[nH]c2c1	21µM*	/	/	/	16µM*	/
COc1ccccc1CNC(=O)C(=O)NCC(c1ccco1)S(=O)(=O)c1cccs1 (centres undefined)	-30%	/	/	/	?	/
COc1ccc(OCCOC(=O)CN2C(=O)NC3(CCCC3)C2=O)cc1	?	-2%	12%	?	-17%	-3%
N=c1n(CCN2CCCCC2)c2ccccc2n1CC(=O)c1cccc([N+](=O)[O-])c1	?	0%	1%	67	18µM*	-2%
COc1cc2c(cc1OC)C1(O)C(=O)c3ccc(O)c(C(=O)O)c3OC1CO2 (centres undefined)	?	/	/	/	-9%	/
CC[C@@H](C)C(NC(=O)OC(C)(C)C)c1cn([C@@H](Cc2ccc(O)cc2)C(=O)N2CCN(C(=O)OC(C)(C)C)CC2)nn1 (some centres undefined)	?	1%	-5%	-17	?	-6%
O=C(Nc1ccccc1)c1cn(-c2ccccc2)nc1-c1ccccc1	?	/	/	/	16µM*	/
CCOC(=O)c1ccc(-c2c(-c3ccccc3OC)sc3ccc(OC)cc23)cc1F	?	1%	?	0	?	1%
COCC1CCN(Cc2cn[nH]c2-c2cc(OC)c(OC)c(OC)c2)CC1	1%	-1%	?	39	-3%	-4%
COc1cccc(CNC(=O)c2ccc3nc(-c4ccc(F)cc4)c(-c4ccc(F)cc4)nc3c2)c1	21µM*	/	/	/	13µM*	/
Cc1ccc(N2CC(NC(=O)c3ccc(S(=O)(=O)N4CCCC4)cc3)CC2=O)cc1C (centres undefined)	?	/	/	/	18µM*	/

Bioassay records: PubChem BioAssay, National Center for Advancing Translational Sciences (NCATS)
